MazEF act: MazEF (E. coli) toxin RNase activation; AID 504720; FAM/BHQ RNA-DNA oligo cleavage fluorescence, 5 h; P0AE70; 0.32% of 350,000 active; activation, % at 20 µM; in the data active = activation above about 50%
BoNT F protease: BoNT F light chain protease inhibition. 0.22% of 360,000 active. inhibition, % at 10 µM. AID 588497. Multiplex microsphere protease cleavage assay, flow cytometry; in the data active = inhibition above about 35%, passing the limit was not always enough; inconclusive = no clear call, values can overlap the other calls
BoNT-A LC inh2: BoNT A light chain protease inhibition; inhibition, % at 10 µM; AID 588499; 0.17% of 360,000 active; multiplex microsphere protease substrate cleavage, flow cytometry
Bead autofluor: counter-screen for toxin protease inhibitors: compound fluorescence; 3.1% of 360,000 active; AID 624483; fluorescence intensity (no concentration beside the values); compound autofluorescence counterscreen, microsphere flow cytometry; hits give high values; in the data active = fluorescence intensity above about 16000; inconclusive = no clear call, values can overlap the other calls
VHR inh abs: blocks human VHR1 dual specificity phosphatase. 0.52% of 290,000 active. inhibition, % at 13.3 µM. P51452. recombinant VHR phosphatase, pNPP absorbance; in the data active = inhibition above about 50%
Anthrax LF inh2: inhibitors of Bacillus anthracis lethal factor protease | 0.12% of 360,000 active | P15917 | inhibition, % at 10 µM | multiplex microsphere protease cleavage assay, LF
Large screens that a line does not name were inactive. This is a sample that favours compounds with a hit; in the whole collection about 4.1% have one here. Cut-off read from the data, not from the text of the source, unless noted: active = inhibition above about 30%; inconclusive = no clear call, values can overlap the other calls; inactive = below that.

O=C1COc2ccc(NC(=O)c3ccccc3C(=O)O)cc2N1	none
COc1cc(C(=O)NCC(C)C)cc(OC)c1OC	Bead autofluor 16687
Cc1ccc(-c2nnn(Cc3nc(N)nc(N4CCOCC4)n3)n2)cc1	Bead autofluor 23278
O=C(CCS(=O)(=O)Cc1ccccc1)N1CCc2ccccc2C1	Bead autofluor 21963
COc1ccc(S(=O)(=O)Cc2ccc(C(=O)NCc3ccccc3OC)o2)cc1	none
O=C(Nc1ccc2c(c1)OCO2)c1csc([C@@H]2O[C@H](CO)[C@H](O)[C@H](O)[C@H]2O)n1	none (no result: MazEF act, VHR inh abs)
CCN(CC)C(=O)C1=C(C)N(Cc2ccc(C(C)(C)C)cc2)C(=O)C(CC(=O)NCCN2CCOCC2)C1 (stereo not drawn)	none (no result: VHR inh abs)
Cc1ccccc1-c1ccc(/C=C2/SC(N3CCOCC3)=NC2=O)o1	MazEF act 151, BoNT F protease inconclusive
CC1CCCCN1CCNC(=O)C1CCN(S(=O)(=O)c2cccc3cccnc23)CC1 (stereo not drawn)	Bead autofluor 17441
O=C(NCc1ccccn1)Nc1cccc(F)c1	none
CC(=O)Nc1ccc(C(=O)N2CCCC(c3cc(C(=O)Nc4ccccc4Cl)no3)C2)cc1 (stereo not drawn)	none (no result: MazEF act, VHR inh abs)
CN1CCN(S(=O)(=O)c2cccc([N+](=O)[O-])c2)CC1	Bead autofluor 20528 (no result: VHR inh abs)
O=C(CCCn1c(SCC(=O)NCCc2ccccc2)nc2ccccc2c1=O)NCC1CCCO1 (stereo not drawn)	none
O/N=C1\CCCc2oc3c(c21)CCCC3	Bead autofluor 19892
Cc1noc(C)c1C(=O)N1CCC1(C)C(=O)NS(=O)(=O)c1cccc(Cl)c1 (stereo not drawn)	none (no result: MazEF act, VHR inh abs)
Cc1cccc(NC(=O)C2CCN(c3nccc(C)n3)CC2)c1	BoNT-A LC inh2 inconclusive, Bead autofluor 20388
CC(C)(C)NC(=O)COc1ccc(-c2ccccc2)cc1	Bead autofluor 17169
COc1ccc(NC(=O)/C(=C\c2ccc(F)cc2)NC(=O)c2ccco2)cc1	VHR inh abs 56.2
O=C(Cc1ccccc1)Nc1ccc(C(=O)O)cc1	BoNT-A LC inh2 inconclusive, Bead autofluor 23610
CC1CCC/C(=N\NC(=S)NCc2ccccc2)C1 (stereo not drawn)	none
Cc1cc(C)nc(NN2C(=O)/C(=C/c3ccc(O)cc3)SC2=S)n1	none
CN(C)c1ccc(-c2noc(C3CCN(S(=O)(=O)c4ccc(C(=O)O)cc4)CC3)n2)cc1	BoNT-A LC inh2 inconclusive, Bead autofluor 22586 (no result: VHR inh abs)
N#C/C(=C\c1ccccn1)c1nc2ccccc2s1	MazEF act 67
CC(=O)c1nc2ccccc2n1S(=O)(=O)c1ccc(Cl)cc1	BoNT-A LC inh2 inconclusive, Bead autofluor 18292
CCN(Cc1ccccc1)S(=O)(=O)c1nc2nc(C)c(C)c(C)n2n1	Bead autofluor 17154
Cc1ccc(S(=O)(=O)c2nc(-c3ccco3)oc2SCC(N)=O)cc1	none
O=C(NCc1ccccc1Cl)C1CCN(S(=O)(=O)N2CCCCCC2)CC1	Bead autofluor 17397, VHR inh abs 54
O=C(NCC(c1ccco1)N1CCN(c2ccccc2)CC1)C(=O)NC1CC1 (stereo not drawn)	none (no result: VHR inh abs)
COC(=O)CSc1nnc(CNC(=O)c2ccc(S(=O)(=O)N3CCCCC3)cc2)n1C	Bead autofluor 24100
O=C(CC1SC(=O)N(Cc2ccccc2)C1=O)Nc1nccs1 (stereo not drawn)	VHR inh abs 53
N#Cc1cc(Oc2ccc3ccccc3c2)c(-n2nnc3ccccc32)cc1C#N	Bead autofluor 20725
CCc1ccc(CNCCNCC(C)O)cc1 (stereo not drawn)	Bead autofluor 21353
Cc1ccc(CSc2nnc(CC(=O)Nc3ccc(C)cc3)n2C)cc1	Bead autofluor 19547
COc1ccc(NC(=O)C2(C)CCN2C2Cc3ccccc3C2)cc1OC (stereo not drawn)	none (no result: MazEF act, VHR inh abs)
O=C(CN1CCOCC1)N1CCCc2ccccc21	none
CCOc1ccccc1NC(=O)CN(c1ccc(OC)cc1)S(=O)(=O)c1c(C)noc1C	Bead autofluor 16905
CC(C)(C)c1ccc(OCC(=O)NC2CCS(=O)(=O)C2)cc1 (stereo not drawn)	BoNT-A LC inh2 inconclusive, Bead autofluor 19473
Cc1ccc(S(=O)(=O)CCC(=O)OCC(=O)NCC(=O)Nc2c(C)cc(C)cc2C)cc1	none (no result: VHR inh abs)
Cc1ccc(Cn2ccc(NC(=O)c3cc(-c4ccc(F)cc4)on3)n2)cc1	Bead autofluor 24044
Cn1nc(C(F)(F)F)c(/C=N/OC(=O)c2ccccc2Cl)c1SCc1ccccc1Cl	Bead autofluor 22148
C/C(=N\NC(=O)CN1CCCCC1)c1ccccc1O	VHR inh abs 53.0
CCc1cc(=O)oc2cc(C)cc(OCC(=O)N3CCC(C(=O)O)CC3)c12	none
CCn1c(SC/C=C/c2ccccc2)nnc1-c1cccs1	Bead autofluor 20863
COc1ccc(OC)c(N(CC(=O)N2CCCCC2)S(=O)(=O)c2ccc(OC)c(OC)c2)c1	none
COc1cc(C(c2c(C)[nH][nH]c2=O)c2c(C)[nH][nH]c2=O)ccc1OCc1ccc([N+](=O)[O-])cc1	Bead autofluor 21766
O=C1C2=C(SCCS2)C(=O)N1c1ccccc1	Bead autofluor 19116
CCOc1ccccc1N(C)C(=O)c1cn(CC)c(=O)c2cc(OC)c(OC)cc12	none
CC(C)(C)NC1=CC(=O)OC12CCCCC2	Bead autofluor 23197
CN1C[C@@H](CO)O[C@@H](n2cnc3c(N4CCOCC4)ncnc32)C1	none (no result: MazEF act, VHR inh abs)
CC(=O)NCCn1c(SCC(=O)NCCC(C)C)nc2ccccc2c1=O	Bead autofluor 23356
Cc1ccc2ccccc2c1C(O)c1ncc(-c2cccc(F)c2)[nH]1 (stereo not drawn)	none (no result: MazEF act, VHR inh abs)
Cn1c(=O)n(CC(=O)NCC2CCCO2)c(=O)c2c3c(sc21)COC(C)(C)C3 (stereo not drawn)	none
Brc1ccc(-n2c(SCc3nc4ccccc4[nH]3)nnc2-c2ccncc2)cc1	none
O=C(CN1C(=O)NC2(CCCCCCC2)C1=O)N1CCN(C(=O)c2ccco2)CC1	none
COc1ccc(NC(=O)c2sc3nc(Cc4ccccc4)cc(C(F)(F)F)c3c2N)cc1OC	none
Cn1cccc1C(=O)NC(=O)COC(=O)CCNS(=O)(=O)c1cccc(C(F)(F)F)c1	none (no result: BoNT F protease, BoNT-A LC inh2, Bead autofluor, VHR inh abs, Anthrax LF inh2)
Cc1onc(-c2ccccc2Cl)c1C(=O)O/N=C(\N)c1ccccc1	Bead autofluor 16593
CC1CCCN(C(=O)CSc2cnc3ccccc3n2)C1 (stereo not drawn)	Bead autofluor 19588
CCOc1ccccc1OCC(=O)NC1CCCCC1	none
CNc1nc(Cl)c(SC)c(NCc2cccc(OC)c2)n1	BoNT F protease 48
CC(=O)Oc1cc2cccc(OC(C)=O)c(=O)c2c(OC(C)=O)c1OC(C)=O	MazEF act 214
CC1(C)CN(c2ccc(Br)cc2)C(=O)[C@H]1CC(=O)Nc1ccccc1	none (no result: VHR inh abs)
COCC(C)NS(=O)(=O)c1ccccc1 (stereo not drawn)	none
O=C(Nc1ccc2c(c1)OCO2)C1(S(=O)(=O)c2ccc(Cl)cc2)CC1	Bead autofluor 24545
CC(C)(C)c1ccc(C(=O)N/C(=C\c2cccc([N+](=O)[O-])c2)C(=O)Nc2cccc(C(=O)O)c2)cc1	none
O=C(Cn1nnc(-c2ccc(CN3CCOCC3)cc2)n1)N1CCCc2ccccc21	Bead autofluor 22876
